Test results taken from ChEMBL document CHEMBL4513216, “Probing the Open Global Health Chemical Diversity Library for Multistage-Active Starting Points for Next-Generation Antimalarials” (ACS Infect Dis, 2020).
In all, about 69,000 compounds went through this assay and about 8,600 (12%) showed an effect of 50% or more. The entries come from a sample that favours strong results as a whole.

system: Plasmodium berghei; assay: Screen against P. berghei liver stage (PbLuc), transformed with Luciferase, at 10uM; type: functional, HepG2; details: tested at 10 uM

Row | SMILES | INHIBITION
1 | CCC(CN1CCCC1)n1cncc1-c1cnn(-c2ccc(F)cc2)c1 (configuration not stated) | 43.55%
2 | O=C(CN1CCN(c2nccs2)CC1)Nc1cccnc1 | -24.2%
3 | Clc1cccc(-n2cnnn2)c1N1CCOCC1 | 1.86%
4 | Cc1ccc(C)c(NC(=O)c2cc(S(=O)(=O)N3CCSCC3)c[nH]2)c1 | 32%
5 | Cc1n[nH]c(C)c1CCc1n[nH]c(=O)n1Cc1cccs1 | -54.9%
6 | Cc1noc([C@@]23CCO[C@@H]2CCN(C(=O)c2cc(C)c(C)s2)C3)n1 | 57.1%
7 | Cc1ccc(N2CC[C@H]3CN(C(=O)c4ccn(C)n4)C[C@H]3C2)nn1 | 75.6%
8 | CCc1nc(CNc2nc3c(s2)c(C)nn3C)cs1 | 63.1%
9 | CCCOc1cccc(OCc2ccon2)c1 | 91.3%
10 | CC(CN1CCOC1=O)NC(=O)c1cccc(C#N)c1 (configuration not stated) | 42.1%
11 | COC(=O)c1ccc(OCCn2cnc(C#N)n2)cc1 | 7.18%
12 | c1ccc(C2CN(C3CC3)CC3(CCN(Cc4ncc[nH]4)CC3)C2)cc1 (configuration not stated) | 53.3%
13 | Cn1ccnc1CN1CCC(c2nnc(Cn3cccn3)n2C)CC1 | 16.3%
14 | Cc1cc(CN(C)C(=O)c2cccc(N3CCCS3(=O)=O)c2)no1 | 42%
15 | O=C(C1CCOCC1)N1CC[C@@H](O)[C@@H]1Cc1ccncc1 | -2.35%
16 | CC(C)CN1C(=O)CO[C@@H]2CN(C(=O)CC(F)(F)F)C[C@H]21 | 54.1%
17 | CC(O)CNCc1ccc(OCc2ccc3c(c2)OCCO3)cc1 (configuration not stated) | 72.6%
18 | COCc1cc(N2CCN(C3CCCCC3)CC2)n2nccc2n1 | -9.29%
19 | Cc1ccc(C(=O)N2Cc3ccccc3C2)cc1N1CCNC1=O | 2.74%
20 | COCc1noc(CN2CCC3(CC2)[C@H](O)C[C@@H]3OC)n1 | 15.8%
21 | CN(Cc1cnn(C)c1)C1CCCN(Cc2noc(C3CC3)n2)C1 (configuration not stated) | 14.9%
22 | O=C(N1CCC(Oc2ccncc2)CC1)C1(c2ccc(F)cc2)CC1 | 34.1%
23 | CC1c2ncc(CN3CCN(C)CC3)n2CCN1Cc1ccccn1 (configuration not stated) | 53%
24 | COc1ccc(NCC2(O)CCNCC2)cc1OC | 62.7%
25 | CN(Cc1ccccc1C#N)C1CCN(CCc2ccccn2)CC1 | -52.5%
26 | CC(NC(=O)N1CCCN(C)CC1)c1ccc2c(c1)OCCO2 (configuration not stated) | -9.39%

Row | SMILES | INHIBITION
27 | CN(C)CCN1CCC2(CCCN(C(=O)C3CCC3)C2)CC1 | 33%
28 | O=C(NC1CCC1)c1c2c(N3CCCC3)ncnc2n2ccccc12 | 46.2%
29 | CCCc1nnc(NC(=O)NC(C)Cn2cccn2)s1 (configuration not stated) | -45.6%
30 | N#Cc1cccc(N2CCCC3(CNCCO3)C2)n1 (configuration not stated) | 51.2%
31 | Cn1ccnc1CN1CCC2(CC(=O)N(c3ccc4c(c3)OCO4)C2)C1 (configuration not stated) | 4.27%
32 | Cc1cnc(-c2nc(C3CCCN(Cc4cccs4)C3)no2)cn1 (configuration not stated) | 14.975%
33 | CC(=O)OC1CN(c2nc3c(Cl)cccc3s2)C1 | -56.7%
34 | Cc1noc(C(C)C)c1C(=O)NCC(c1ccccc1)N(C)C (configuration not stated) | -7.35%
35 | Cn1nnnc1SC1CCN(c2ccccc2Cl)C1=O (configuration not stated) | 23.9%
36 | COc1ccccc1-c1nc(C(=O)N(C)C)n2ccncc12 | 30.8%
37 | O=C(Nc1cccnc1)[C@H]1C[C@H]2CN(S(=O)(=O)C3CC3)C[C@@H]1O2 | 48.6%
38 | CNC(=O)C1(CCCc2cnccn2)CCN1CCc1ccccc1 (configuration not stated) | 23.8%
39 | COc1ccc2c(c1)NC(=O)C2OC(=O)Cc1ccccc1C (configuration not stated) | 58.5%
40 | Cc1ccc(CNC(=O)N2CCOCC2C2CC2)cc1F (configuration not stated) | 49.3%
41 | CN(Cc1ccco1)[C@@H]1CN(C(=O)c2ccnnc2)C[C@@H]2CCCO[C@@H]21 | 18.5%
42 | CN(C)CC1(O)CCCN(C(=O)CCn2cc(Cl)cn2)C1 (configuration not stated) | -47%
43 | COc1cn(-c2ccccc2)nc1C(=O)NCCN1CCCC(C)C1 (configuration not stated) | 22.3%
44 | CC(C)Nc1nc(N2CCCC2)nc2c1CN(S(C)(=O)=O)CC2 | -29%
45 | NC(=O)N1CC2(CCNCC2)c2cc(Cl)ccc21 | 19.1%
46 | Cc1nc[nH]c1C(=O)NCc1cccnc1N(C)C1CCCCC1 | 26.8%
47 | CN(C)c1ccc(NC(=O)NCc2ccc(Cl)s2)cn1 | -21%
48 | CCS(=O)(=O)NCCN1CCN(C(C#N)c2ccccc2)CC1 (configuration not stated) | 19.4%
49 | Cc1cccc(NC2CCN(C(=O)Nc3ccc(F)c(F)c3)CC2)n1 | 67.4%
50 | Cc1ccncc1-n1cc(CCO)cn1 | 0.546%
51 | COc1ccc(C(=O)c2cnc(C(C)C)n2C)cc1 | 33.9%
52 | O=C(O)c1ccc(CN2CCC(c3ccnc4ccnn34)CC2)cc1 | 13.5%

Row | SMILES | INHIBITION
53 | CC(C)c1nc(C2CCCN(C(=O)c3ccc4c(c3)COC4)C2)no1 (configuration not stated) | 1.75%
54 | CC(C)CCN1C2(CCN(C(=O)CN(C)C)C2)c2ccccc2S1(=O)=O (configuration not stated) | 21.4%
55 | O=S(=O)(Cc1ccccc1)NCC1CCCN(Cc2cccs2)C1 (configuration not stated) | 48.1%
56 | C[C@@H]1CN(CC(C)(C)N2CCOCC2)CC[C@@]1(O)C1CCOCC1 | 27.7%
57 | O=C(COc1ccccc1)NCC1CC1 | 3.63%
58 | CCC(NC(=O)C(C)(C)C)c1ccccc1C (configuration not stated) | 32.9%
59 | CNC(=O)CCOC(=O)c1cccc(-n2cccn2)c1 | 77.7%
60 | O=C(N[C@@H]1CC[C@@H](N2CCOCC2)[C@@H]1O)c1cnn2cccnc12 | 38.8%
61 | O=C(CCc1ccsc1)Nc1cnccc1O | -3.43%
62 | CNc1cc(C2CN(Cc3scnc3C)CCO2)nc(C)n1 (configuration not stated) | -26.2%
63 | Cc1cc(CNc2ccnn2C)ccc1-n1cncn1 | 62.8%
64 | COCc1ccc(CN[C@H]2C[C@@H](Cc3cc(CCO)on3)C2(C)C)o1 | 30.5%
65 | O=c1cc(CN2CCCC2)nc2n1CCCN(S(=O)(=O)C1CC1)C2 | 29.5%
66 | CC(C)(C)OC(=O)NCCc1csc(N2CCCC2)n1 | 65.4%
67 | CN(Cc1ccc(C#N)cc1)Cc1noc(C(C)(C)C)n1 | 53.5%
68 | CC(C)c1ccc(CN2CCCC3(CC2)CN(C)C(=O)O3)cc1 (configuration not stated) | -58.7%
69 | Cc1cc(-c2nn(C)c(Cl)c2CN2CCC3(CC2)[C@H](O)C[C@@H]3O)no1 | 50.3%
70 | CN(C)CC1CN(Cc2ccc(F)cc2)Cc2nccn2C1 (configuration not stated) | 24.1%
71 | Cc1nnc(C2CCN(c3ncccn3)CC2)o1 | 25.8%
72 | O=C(CCc1ccncc1)N1CCCC(n2cccn2)C1 (configuration not stated) | 24.39%
73 | O=C(O)c1cc(S(=O)(=O)Nc2cccc3c2OCCO3)c(Cl)cc1F | 81.7%
74 | CN1CC(=O)N(c2ccsc2)CC12CCN(S(=O)(=O)C1CC1)C2 (configuration not stated) | -6.23%
75 | CC(C)c1nc2n(n1)CC(NCc1nnc(C(C)C)o1)CC2 (configuration not stated) | 18.9%
76 | O=C(Nc1ccc(F)c(F)c1)N1CCC2(CCC(=O)N(C3CC3)C2)CC1 | 36%
77 | CCc1cc(NC2CCC(O)CC2)n2nc(C)c(C)c2n1 (configuration not stated) | 25.1%
78 | CS(=O)(=O)CC1(CNc2cc(C#N)c3cc(Cl)ccc3n2)CC1 | 6.23%

Row | SMILES | INHIBITION
79 | Cc1noc2ncnc(NC(CC(C)(C)C)c3cccnc3)c12 (configuration not stated) | 23.5%
80 | Cc1cc(CN2CCc3cncnc3C2)no1 | 23.9%
81 | Cc1cncc(C2CCCN(C(=O)c3cn(C)nc3C)C2)n1 (configuration not stated) | 36.7%
82 | Cn1nc(Br)nc1Sc1ccccc1NC(=O)C1CC1 | 37.4%
83 | O=C(NC1CCC2(CCC(=O)N2CC2CC2)CC1)c1cnccn1 (configuration not stated) | -40.5%
84 | CS(=O)(=O)NC[C@]12COC[C@H]1CN(C(=O)N1CCCC1)C2 | 21.3%
85 | CC(C)NC(=O)C1CN(C(=O)N2CCCC2)CC12CCOCC2 (configuration not stated) | 22.7%
86 | CN(CCCSc1ccccc1)C(=O)Cn1ncc(N(C)C)cc1=O | 31.7%
87 | COc1cccc(CN2CC[C@H](c3nnc(C)o3)C2)c1 | -30%
88 | Cc1cccc(C(=O)N2CCC3(CCN(c4cnn(C)c4)C3=O)C2)n1 (configuration not stated) | 24.9%
89 | COc1cccc(C(=O)N2CCN(CC(O)c3ccccc3)CC2)c1 (configuration not stated) | 32.2%
90 | CN(C)c1ccc(CCCNC(=O)NCC(O)c2ccsc2)cc1 (configuration not stated) | 8.92%
91 | CC(=O)N1CCc2nc(-c3ccc(F)cc3)nc(NC(C)C)c2CC1 | 64.7%
92 | Fc1ccc(CN2CCO[C@H]3[C@H](OCCN4CCCC4)CC[C@@H]32)cc1 | 15.1%
93 | CC(C)NC(=O)CCNC(=O)Nc1ccc(-n2cncn2)c(F)c1 | -18%
94 | CN(Cc1cc[nH]n1)C(=O)c1cn(Cc2c(F)cccc2F)nn1 | 19.3%
95 | COc1cc2c(nn1)CCN(Cc1ncc(C(C)(C)C)o1)C2 | 18.9%
96 | Cc1cc(OCC(=O)NS(=O)(=O)c2cccnc2)ccc1Cl | 38.5%
97 | CN(C)C[C@@H]1CN(C(=O)CCC2CCCC2)C[C@@H]1CO | 28.2%
98 | CN(C)CCNC(=O)c1noc2c1CN(C(=O)N(C)C)CC2 | 28.2%
99 | Cc1n[nH]c(C2CN(CC(=O)NCCc3ccccc3C)CCO2)n1 (configuration not stated) | 43.1%
100 | N#Cc1ccc(CCC(=O)N2CCC(CN3CCOCC3)CC2)cc1 | 37.7%
101 | O=C(NC1CC1)[C@H]1CC[C@@H]2[C@@H](CCN2c2ncc(F)cn2)O1 | 50.1%
102 | CCN1CC[C@@]2(C(=O)N3CCCC3)CCN(S(C)(=O)=O)CC[C@@H]12 | -45.5%
